# Assay results taken from PubChem BioAssay.
# Calls of active or inactive are those of the source.
# What was measured:
# [1] = binders of probe aFSTL3 on microarray, primary screen, stem cell growth factor project, biochemical, small-molecule microarray, fluorescence 635/667 (AID 1064); details: higher = more signal;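 further: measures binding of the biotinylated anti-FSTL3 antibody to printed compounds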
# [2] = binders from COS7 lysate, DM2A8 probe, primary screen, torsin A project, cell lysate, small-molecule microarray, fluorescence 635/667 (AID 1065); details: higher = more signal, COS7 lysate expressing mutant human TOR1A
# [3] = binders of probe aFGF2 on microarray, primary screen, stem cell growth factor project, biochemical, small-molecule microarray, fluorescence 635/667 (AID 1067); details: higher = more signal;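 further: measures binding of biotinylated aFGF2 protein to printed compounds on slides; z-score merges feature fluorescence and signal-to-noise across triplicate slides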
# [4] = binders of probe aFGF10 on microarray, primary screen, stem cell growth factor project, biochemical, small-molecule microarray, fluorescence 635/667 (AID 1071); details: higher = more signal;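 further: score merges 667 nm spot intensity and signal to noise from triplicate slides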
# [5] = target: Neurogenic locus notch homolog protein 2 (Homo sapiens) (UniProt Q04721); assay: Notch2 binders on small-molecule microarrays, primary screen, biochemical, small-molecule microarray, 635 nm fluorescence, stem cell growth factors (AID 1073); details: Notch2 binding, higher = more signal
# [6] = target: Pro-neuregulin-1, membrane-bound isoform (Homo sapiens) (UniProt Q02297); assay: NRG1 binders on small-molecule microarrays, primary screen, psychiatric disease protein project, biochemical, small-molecule microarray, fluorescence 635/667 (AID 1075); details: NRG1 binding, 635 nm fluorescence, higher = more signal;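 further: score combines 667 nm spot fluorescence with signal to noise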
# [7] = test system: Neuregulin-1 EGF-like domain; assay: binders of neuregulin-1 EGF-like domain, primary screen, biochemical, small-molecule microarray, 635 nm fluorescence (AID 1081); details: small-molecule microarray binding, higher = more signal;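 further: binding of the protein to compounds printed on small-molecule microarray slides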
# [8] = FRG1 promoter luciferase signal modulators, primary screen, FRG1 inhibition for FSHD, cell-based, C2C12 myotubes, firefly/Renilla luciferase, luminescence (AID 1084); details: higher = more signal, called active from +8 up or from −8 down
# [9] = binders of probe aFST on microarray, primary screen, stem cell growth factor project, biochemical, small-molecule microarray, fluorescence 635/667 (AID 1086); details: higher = more signal;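 further: score merges 667 nm fluorescence with signal-to-noise of each printed compound spot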
# [10] = binders of probe aHhip on microarray, primary screen, stem cell growth factor project, biochemical, small-molecule microarray, fluorescence 635/667 (AID 1087); details: higher = more signal;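 further: score merges spot fluorescence at 667nm with spot signal to noise ratio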
# [11] = test system: PRMT1 (protein arginine N-methyltransferase 1); assay: PRMT1 binders on small-molecule microarrays, primary screen, biochemical, small-molecule microarray, 635 nm fluorescence (AID 1088); details: small-molecule microarray binding, higher = more signal;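 further: binding of Prmt1 protein to compounds spotted on small-molecule microarray slides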
# [12] = yeast growth modulation, basal conditions, primary screen, YJM789 clinical isolate, OD600, 24 h (AID 1089);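 further: growth of clinical yeast isolate S. cerevisiae YJM 789 seeded 1000 cells per well; test concentration not given here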; details: S. cerevisiae YJM789 growth, higher = more signal, called active from +8 up or from −8 down
# [13] = fission yeast growth modulation, primary screen, strain 972, OD600, 24 h, no modulator (AID 1090);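 further: basal condition with compound alone and no growth modifier present; test concentration not given here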; details: S. pombe 972 growth, higher = more signal, called active from +8 up or from −8 down
# [14] = S. cerevisiae growth modulation with rapamycin, primary screen, strain BY4716, OD600, 96 h (AID 1091); details: higher = more signal, called active from +8 up or from −8 down; further: test concentration not given here
# [15] = target: Torsin-1A-interacting protein 2 (Homo sapiens) (UniProt Q8NFQ8); assay: LULL1 binders on small-molecule microarray, primary screen, cell lysate, human LULL1 lysate, 635/667 nm fluorescence (AID 1092); details: hLULL1 lysate binding, 635 nm fluorescence, higher = more signal;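 further: probe is lysate of COS7 cells overexpressing human LULL1; score merges per-feature 667 nm fluorescence with signal-to-noise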
# [16] = E. coli growth modulation, two-sided OD650, primary screen, E. coli filamentation project, strain DRC41, 24 h (AID 1093); details: OD650, 24 h, higher = more signal, called active from +8 up or from −8 down;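 further: MC1000 strain lacking acrAB efflux and sulA so SOS filamentation is blocked; test concentration not given here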
# [17] = small-molecule microarray binders of probe aLefty2, primary screen, biochemical, biotinylated probe, 635/667 nm fluorescence (AID 1094); details: higher = more signal;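 further: score merges spot fluorescence near 667 nm with spot signal-to-noise ratio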
# [18] = test system: Noggin (protein binding on small-molecule microarray); assay: Noggin binders on small-molecule microarray, primary screen, biochemical, 635/667 nm fluorescence (AID 1095); details: 635 nm fluorescence, higher = more signal;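 further: score merges 667 nm feature fluorescence with signal to noise over triplicate slides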
# [19] = target: Neurogenic locus notch homolog protein 3 (Homo sapiens) (UniProt Q9UM47); assay: NOTCH3 binders on small-molecule microarray, primary screen, biochemical, 635/667 nm fluorescence (AID 1096); details: NOTCH3 binding, 635 nm fluorescence, higher = more signal
# [20] = small-molecule microarray binders of probe aEGFR, primary screen, biochemical, biotinylated probe, 635/667 nm fluorescence (AID 1097); details: higher = more signal;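 further: probe is a biotinylated anti-EGFR antibody binding compounds printed on slides; score combines fluorescence near 667 nm and signal to noise of each spot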
# Sequence of Neurogenic locus notch homolog protein 2 (Homo sapiens) (Q04721 whole entry, looked up, canonical isoform): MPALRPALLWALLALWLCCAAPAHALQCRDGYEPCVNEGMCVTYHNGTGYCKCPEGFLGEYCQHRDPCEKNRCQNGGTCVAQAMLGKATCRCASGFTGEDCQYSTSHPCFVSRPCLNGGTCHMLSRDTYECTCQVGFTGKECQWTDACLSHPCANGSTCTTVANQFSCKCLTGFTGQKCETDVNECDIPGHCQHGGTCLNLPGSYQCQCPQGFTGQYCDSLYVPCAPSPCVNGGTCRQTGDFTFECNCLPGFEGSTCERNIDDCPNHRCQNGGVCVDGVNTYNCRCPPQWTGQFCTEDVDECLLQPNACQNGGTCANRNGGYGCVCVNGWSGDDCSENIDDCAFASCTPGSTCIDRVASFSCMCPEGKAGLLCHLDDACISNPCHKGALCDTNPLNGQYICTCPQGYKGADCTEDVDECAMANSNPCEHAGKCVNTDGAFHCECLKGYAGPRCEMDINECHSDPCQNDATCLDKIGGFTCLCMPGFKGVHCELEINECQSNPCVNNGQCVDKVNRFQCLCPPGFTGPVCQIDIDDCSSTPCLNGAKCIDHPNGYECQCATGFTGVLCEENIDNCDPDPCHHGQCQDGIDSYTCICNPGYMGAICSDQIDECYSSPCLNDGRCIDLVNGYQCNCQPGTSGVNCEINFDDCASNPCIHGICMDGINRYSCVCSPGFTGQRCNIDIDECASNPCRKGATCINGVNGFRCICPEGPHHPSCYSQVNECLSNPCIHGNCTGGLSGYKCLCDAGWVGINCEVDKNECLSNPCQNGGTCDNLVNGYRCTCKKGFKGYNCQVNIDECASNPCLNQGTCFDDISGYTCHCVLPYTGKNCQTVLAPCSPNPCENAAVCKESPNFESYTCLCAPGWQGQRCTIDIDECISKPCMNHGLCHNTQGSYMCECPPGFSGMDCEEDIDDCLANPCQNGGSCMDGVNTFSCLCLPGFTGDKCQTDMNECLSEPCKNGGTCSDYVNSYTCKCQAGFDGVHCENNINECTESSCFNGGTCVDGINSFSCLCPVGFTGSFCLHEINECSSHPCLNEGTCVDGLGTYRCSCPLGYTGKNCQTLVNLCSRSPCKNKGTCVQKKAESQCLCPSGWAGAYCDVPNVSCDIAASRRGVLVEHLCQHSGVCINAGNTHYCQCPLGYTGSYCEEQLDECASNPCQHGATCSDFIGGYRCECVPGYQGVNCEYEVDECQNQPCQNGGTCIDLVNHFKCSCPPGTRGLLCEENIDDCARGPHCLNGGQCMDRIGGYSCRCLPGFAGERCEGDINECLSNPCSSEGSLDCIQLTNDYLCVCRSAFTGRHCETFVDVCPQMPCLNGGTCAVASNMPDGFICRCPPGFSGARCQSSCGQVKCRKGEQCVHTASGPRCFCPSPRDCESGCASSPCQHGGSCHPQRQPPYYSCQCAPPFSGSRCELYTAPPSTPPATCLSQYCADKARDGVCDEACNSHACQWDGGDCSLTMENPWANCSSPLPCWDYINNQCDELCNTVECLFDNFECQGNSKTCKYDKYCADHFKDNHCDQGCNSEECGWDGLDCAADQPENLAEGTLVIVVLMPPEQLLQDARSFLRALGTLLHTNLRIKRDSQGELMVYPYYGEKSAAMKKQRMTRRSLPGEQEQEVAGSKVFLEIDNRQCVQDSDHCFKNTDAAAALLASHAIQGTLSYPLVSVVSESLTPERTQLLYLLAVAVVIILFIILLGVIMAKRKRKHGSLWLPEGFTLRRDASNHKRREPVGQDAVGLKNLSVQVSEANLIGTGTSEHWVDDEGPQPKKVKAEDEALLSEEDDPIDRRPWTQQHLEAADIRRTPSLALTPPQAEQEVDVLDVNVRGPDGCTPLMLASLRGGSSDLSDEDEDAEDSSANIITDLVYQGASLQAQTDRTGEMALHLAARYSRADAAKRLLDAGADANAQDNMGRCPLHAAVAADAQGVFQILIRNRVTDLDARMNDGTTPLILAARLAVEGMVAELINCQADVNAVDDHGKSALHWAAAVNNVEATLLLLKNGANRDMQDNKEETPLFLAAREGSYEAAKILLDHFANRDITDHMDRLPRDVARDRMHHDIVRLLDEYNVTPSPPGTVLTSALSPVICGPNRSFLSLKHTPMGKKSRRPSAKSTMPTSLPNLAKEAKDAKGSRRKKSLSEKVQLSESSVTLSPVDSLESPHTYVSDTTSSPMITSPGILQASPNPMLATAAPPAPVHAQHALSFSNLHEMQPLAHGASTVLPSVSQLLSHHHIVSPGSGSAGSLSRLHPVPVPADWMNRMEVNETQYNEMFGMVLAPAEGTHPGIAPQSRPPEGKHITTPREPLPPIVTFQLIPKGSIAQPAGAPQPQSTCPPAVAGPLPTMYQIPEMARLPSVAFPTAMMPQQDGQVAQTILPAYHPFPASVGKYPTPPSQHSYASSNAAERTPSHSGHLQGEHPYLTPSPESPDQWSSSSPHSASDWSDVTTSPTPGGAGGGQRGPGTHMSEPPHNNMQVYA
# Sequence of Torsin-1A-interacting protein 2 (Homo sapiens) (Q8NFQ8 whole entry, looked up): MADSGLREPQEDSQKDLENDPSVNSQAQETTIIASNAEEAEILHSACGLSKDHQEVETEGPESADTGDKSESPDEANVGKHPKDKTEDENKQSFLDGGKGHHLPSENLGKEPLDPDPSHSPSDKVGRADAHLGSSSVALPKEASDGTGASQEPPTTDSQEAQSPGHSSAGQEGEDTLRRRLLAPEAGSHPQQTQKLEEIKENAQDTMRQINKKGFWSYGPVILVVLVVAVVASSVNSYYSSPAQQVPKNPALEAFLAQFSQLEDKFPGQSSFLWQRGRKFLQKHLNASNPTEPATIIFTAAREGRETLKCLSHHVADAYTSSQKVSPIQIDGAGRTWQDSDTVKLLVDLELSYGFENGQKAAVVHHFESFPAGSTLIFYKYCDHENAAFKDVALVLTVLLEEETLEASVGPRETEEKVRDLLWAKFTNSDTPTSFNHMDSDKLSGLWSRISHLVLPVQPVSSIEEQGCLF
# Sequence of Pro-neuregulin-1, membrane-bound isoform (Homo sapiens) (Q02297 whole entry, looked up, the tested form may be a part, canonical isoform): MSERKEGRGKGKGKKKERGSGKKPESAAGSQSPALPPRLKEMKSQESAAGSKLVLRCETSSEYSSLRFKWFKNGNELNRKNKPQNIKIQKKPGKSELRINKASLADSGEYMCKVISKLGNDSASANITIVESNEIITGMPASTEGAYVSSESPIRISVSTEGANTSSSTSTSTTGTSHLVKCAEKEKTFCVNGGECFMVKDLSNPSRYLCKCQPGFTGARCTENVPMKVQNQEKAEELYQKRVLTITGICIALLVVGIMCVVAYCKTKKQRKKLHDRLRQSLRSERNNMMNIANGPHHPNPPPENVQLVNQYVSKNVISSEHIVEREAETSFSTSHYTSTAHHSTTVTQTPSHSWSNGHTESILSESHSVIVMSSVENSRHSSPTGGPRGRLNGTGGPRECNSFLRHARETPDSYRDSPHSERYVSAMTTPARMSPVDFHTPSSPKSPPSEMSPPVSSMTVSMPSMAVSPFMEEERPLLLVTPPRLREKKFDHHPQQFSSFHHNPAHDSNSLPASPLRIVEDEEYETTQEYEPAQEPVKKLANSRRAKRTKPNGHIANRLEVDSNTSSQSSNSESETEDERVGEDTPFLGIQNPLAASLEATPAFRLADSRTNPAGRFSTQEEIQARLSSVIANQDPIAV
SMILES,composite z-score [1],composite z-score [2],composite z-score [3],composite z-score [4],composite z-score [5],composite z-score [6],composite z-score [7],z-score [8],composite z-score [9],composite z-score [10],composite z-score [11],z-score [12],z-score [13],z-score [14],composite z-score [15],z-score [16],composite z-score [17],composite z-score [18],composite z-score [19],composite z-score [20]
C[N+](C)(C)CCCCNC(=O)[C@H]1C[C@H]2C(=O)N3CCC[C@H]3C(=O)N2[C@H]1c1cccc(OCCO)c1,0.397,0.442,-0.154,-0.194,-0.568,-0.235,0.807,2.19 (inactive),0.412,0.0053,0.0394,0.573 (inactive),-0.0177 (inactive),-1.09 (inactive),0.889,0.51 (inactive),0.0459,1.52,0.0378,-0.185
C=C[C@H](OC)[C@@H](OC(=O)Nc1ccc(OC)cc1)c1ccc(O)c(F)c1,0.348,0.242,-0.175,-0.827,-1.31,1.11,0.804,2.95 (inactive),-0.922,-0.0994,0.148,0.337 (inactive),-1.18 (inactive),1.3 (inactive),1.89,0.512 (inactive),-0.21,-0.932,-0.363,-0.335
CCCC[C@H]1OB(O)C[C@H]2C1=C(COC)Cn1c(=O)n(-c3ccccc3)c(=O)n12,-0.516,0.107,-0.157,0.392,0.325,-0.19,0.484,0.103 (inactive),0.199,-0.236,0.601,0.461 (inactive),0.19 (inactive),-0.386 (inactive),0.814,0.498 (inactive),-0.208,0.0562,0.121,-0.137
